Test [1] in a line: Validation of Assay for Modulators of Lamin A Splicing (AID 1459; active = well fitted curve in the direction sought with a large enough effect in the signal ratio; the % refers to the signal ratio;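 note: cells exposed to compound for two days before reading; 0% is about no effect; ratio rise marks activators and ratio drop marks inhibitors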). Put shortly: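 HeLa S3 lamin A-EGFP/DsRed2 stable clone, 600 cells/well, Opti-MEM 2% FBS; compounds by pin tool; 48 hrs, 37 °C/5% CO2; Acumen 488 nm scan, objects 10-100 um; GFP/RFP intensity ratio.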
The nature of test [2]: qHTS Assay for Lipid Storage Modulators (AID 1519; calls by dose curve; for activity change, negative = inhibition: % is set by controls: 0 for no effect and ±100 for the full control effect). As to conditions: Drosophila S3 cells, BODIPY lipid droplet/cell ratio, laser cytometry, cells loaded with oleic acid; for activity change, negative = inhibition: at 57.5 µM (top of the series). Put shortly:
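Cells seeded at 5,000 per well were treated with compounds over a concentration series and loaded with oleic acid (400 uM, as added). Lipid droplet fluorescence (488 nm excitation, 500-530 nm channel) was read by laser-scanning cytometry and normalized to 20 uM Triacsin C.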
Background: Quantitative high-throughput screening tests each substance at several concentrations.

A short description of test [3]: Counterscreen for APE1 Inhibitors: Fluorescent Dye Displacement Validation Assay (AID 1707).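 Note: plate controls were ThO with dsDNA and no compound for no effect and ThO without dsDNA for full effect.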 Put shortly: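 Assay buffer: Tris-HCl pH7.5 with 50mM NaCl, 2 mM MgCl2, 0.01% Tween-20. Dye 250 nM, duplex 50 nM final. Readout: decrease in ThO endpoint fluorescence, 480 nm excitation, 540 nm emission.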
For test [4], the target named is Endonuclease 4 (Escherichia coli (strain K12)) (UniProt P0A6C1). Kind of test: Counterscreen for APE1 Inhibitors: qHTS Validation Assay for Inhibitors of Endonuclease IV (AID 1708). Note: % is set by controls: 0 for no effect and ±100 for the full control effect. Put shortly:
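Concentration-response counterscreen run identically to the APE1 assay: 15 min room-temperature preincubation of 2 nM enzyme with compound, reaction started with 50 nM quenched abasic DNA, progress taken from kinetic fluorescence.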
In general terms: A counterscreen serves to expose hits that act by an unwanted route or on another target.

The nature of test [5]: qHTS for differential inhibitors of proliferation of Plasmodium falciparum line 7G8 (AID 1815).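 Note: parasite growth measured after three days of incubation; plate controls were vehicle wells for no effect and reference inhibitor wells for full effect.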
Test [6] in a line: qHTS for differential inhibitors of proliferation of Plasmodium falciparum line GB4 (AID 1816).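 For activity change, negative = inhibition: 0% = vehicle DMSO and -100% = reference inhibitor.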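 Note: parasite growth measured after 72 h incubation.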 Note: potency is the fitted concentration of half-maximal effect. To be noted: Potency: Plasmodium falciparum GB4 proliferation inhibition.
Test [7] in a line: qHTS for differential inhibitors of proliferation of Plasmodium falciparum line 3D7 (AID 1876).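 Note: parasite growth measured after three days of culture; 0% = vehicle wells and -100% = reference inhibitor wells.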
A short description of test [8]: qHTS for differential inhibitors of proliferation of Plasmodium falciparum line D10 (AID 1877).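 Note: parasites grown with compound for 72 h before DNA staining; plate controls were vehicle wells for no effect and reference inhibitor wells for full effect.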
Test [9] in a line: qHTS for differential inhibitors of proliferation of Plasmodium falciparum line Dd2 (AID 1882).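 Note: plate controls were DMSO vehicle for no effect and 0.29 µM artemisinin for full effect; nearly all actives have a fitted effect of over 65% in size.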 To be noted: Potency: Plasmodium falciparum Dd2 proliferation inhibition. Put shortly:
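Dd2-infected erythrocytes (0.3% parasitemia, 2.5% hematocrit final) incubated with compound 72 h at 37 C, 5% CO2; lysed with saponin/Triton buffer containing SYBR Green I, incubated overnight in the dark, then read by fluorescence (485/535 nm). Normalized to 0.29 uM artemisinin and DMSO.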

Test [10] in a line: qHTS for differential inhibitors of proliferation of Plasmodium falciparum line W2 (AID 1883).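 For activity change, negative = inhibition: 0% = vehicle wells and -100% = control inhibitor wells.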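 Note: parasites grown with compound for 72 h before lysis and staining.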 Note: potency is the fitted concentration of half-maximal effect. As to conditions: Potency: Plasmodium falciparum W2 proliferation inhibition.
Test [11] can be described thus: qHTS for differential inhibitors of proliferation of Plasmodium falciparum line HB3 (AID 1886).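 Note: parasites grown with compound for 72 h before SYBR Green readout; plate controls were vehicle for no effect and reference inhibitor for full effect.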 As to conditions: Potency: Plasmodium falciparum HB3 proliferation inhibition.
The nature of test [12]: qHTS Assay for Modulators of Human Peripheral Myelin Protein 22 (PMP22) Expression/Activity (AID 1967; active = well fitted curve in the direction sought with a large enough effect in the signal ratio; the % refers to the signal ratio;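 note: 0% = untreated cells and 100% end not stated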). Put shortly: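 Luminescence ratio of Pmp22 promoter-driven green luciferase to EF-alpha-driven red luciferase, in engineered mouse MSC80 Schwann cells, served as read-out. Compounds were incubated 24h; untreated cells defined 0% Activity; curves were classified by r2, magnitude and activity.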

Test [13] addresses Ferritin light chain (Equus caballus) (UniProt P02791). The test is described as follows: qHTS Validation Assay for Identification of Novel General Anesthetics (AID 2323). Note: % is set by controls: 0 for no effect and ±100 for the full control effect. A digest of the protocol: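 Fluorescence at 535 nm (excitation 380 nm) reported loss of 1-AMA binding to horse-spleen apoferritin (10 uM) in PBS with 50% saturated 1-aminoanthracene, after 10 min room-temperature incubation with compound; values from Hill fits of normalized response.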

Test [14] addresses ATP-dependent DNA helicase Q1 (Homo sapiens) (UniProt P46063). Kind of test: qHTS Validation Assay for Inhibitors of RecQ-Like Dna Helicase 1 (RECQ1) (AID 2353).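 Note: plate controls were DMSO vehicle for no effect and enzyme-free control for full effect.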 A digest of the protocol:
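50 nM RECQ1T1 preincubated 15 min with compound in Tris pH 8.0 buffer with MgCl2, DTT, Tween-20 and 2.5 ug/ml poly(dI-dC); started with 200 nM TAMRA/BHQ-2 forked duplex and 2 mM ATP. Unwinding read as fluorescence (525/598 nm), two reads 2 h apart.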

The target of test [15] is DNA repair nuclease/redox regulator APEX1 (Homo sapiens) (UniProt P27695). The test is described as follows: qHTS Validation Assay for Inhibitors of the Human Apurinic/apyrimidinic Endonuclease 1 (APE1) (AID 1705;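 note: TAMRA fluorescence gain over two minutes as APE1 cuts a quenched THF abasic duplex; % is set by controls: 0 for no effect and ±100 for the full control effect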). A digest of the protocol: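 qHTS, 1536-well. APE1 + cpd 15 min RT → 50 nM TAMRA/BHQ-2 THF-abasic dsDNA substrate → kinetic fluorescence, 3 reads/60 s; delta(read3−read1) = reaction progress. No-enzyme buffer = negative control.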
DNA repair nuclease/redox regulator APEX1 (Homo sapiens), sequence (P27695 whole entry, looked up): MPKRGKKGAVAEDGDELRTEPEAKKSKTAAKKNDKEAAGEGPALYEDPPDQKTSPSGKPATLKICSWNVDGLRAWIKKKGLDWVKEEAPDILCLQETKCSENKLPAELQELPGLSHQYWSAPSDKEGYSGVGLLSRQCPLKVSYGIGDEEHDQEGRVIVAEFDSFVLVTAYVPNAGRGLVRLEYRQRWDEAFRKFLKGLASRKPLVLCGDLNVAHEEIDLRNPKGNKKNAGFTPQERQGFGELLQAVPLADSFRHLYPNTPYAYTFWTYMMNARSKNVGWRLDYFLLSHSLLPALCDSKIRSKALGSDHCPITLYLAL

The target of test [16] is alpha-glucosidase (Oryza sativa, rice) (UniProt Q653V4). The test is described as follows: Counterscreen for Glucocerebrosidase Inhibitors: qHTS Assay for Rice alpha-Glucosidase at pH 5.0 (AID 997).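 Note: 0% = full activity with enzyme and -100% = basal without enzyme.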 A digest of the protocol:
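Rice alpha-glucosidase (4 nM final) with 400 uM 4-methylumbelliferyl-alpha-D-glucopyranoside in citrate buffer pH 5.0, 20 min at room temperature, stopped at pH 10; fluorescence 365/440 nm, compounds 0.7 nM–77 uM, AC50 from Hill fits.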

Test [17] concerns the target RecQ-like DNA helicase BLM (Homo sapiens) (UniProt P54132). Kind of test: qHTS Validation Assay for Inhibitors of Bloom's syndrome helicase (BLM) (AID 2364).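 Note: plate controls were DMSO vehicle for no effect and enzyme-free control for full effect.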 A digest of the protocol: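 BLM 50 nM in 25 mM Tris-HCl pH 8.0, 5 mM NaCl, 2 mM MgCl2, 1 mM DTT, 0.01% Tween-20, 2.5 ug/ml poly(dI-dC); 15 min cpd preinc, RT. Start: 200 nM forked DNA + 2 mM ATP (final). TAMRA read, 2 reads 2 h apart.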

The mark [18] stands for this setting: measured here: cell count channel max response.
[19] abbreviates: measured here: lipid channel max response.

Values joined by “and” are separate entries in the source; they are usually repeats but may differ in a detail not shown here. Identical values can stand only once. Inconclusive results are not listed. Active and inactive are the calls of the source. Unless noted, calls come from the whole dose curve; as a rule, active = well fitted curve in the direction sought with a large enough effect; inconclusive = small, poorly fitted or top-dose-only effect, or another doubt; inactive = no such curve, though single readings can be large; an effect the other way counts as inactive or inconclusive.

ATP-dependent DNA helicase Q1 (Homo sapiens), sequence (P46063 whole entry, looked up): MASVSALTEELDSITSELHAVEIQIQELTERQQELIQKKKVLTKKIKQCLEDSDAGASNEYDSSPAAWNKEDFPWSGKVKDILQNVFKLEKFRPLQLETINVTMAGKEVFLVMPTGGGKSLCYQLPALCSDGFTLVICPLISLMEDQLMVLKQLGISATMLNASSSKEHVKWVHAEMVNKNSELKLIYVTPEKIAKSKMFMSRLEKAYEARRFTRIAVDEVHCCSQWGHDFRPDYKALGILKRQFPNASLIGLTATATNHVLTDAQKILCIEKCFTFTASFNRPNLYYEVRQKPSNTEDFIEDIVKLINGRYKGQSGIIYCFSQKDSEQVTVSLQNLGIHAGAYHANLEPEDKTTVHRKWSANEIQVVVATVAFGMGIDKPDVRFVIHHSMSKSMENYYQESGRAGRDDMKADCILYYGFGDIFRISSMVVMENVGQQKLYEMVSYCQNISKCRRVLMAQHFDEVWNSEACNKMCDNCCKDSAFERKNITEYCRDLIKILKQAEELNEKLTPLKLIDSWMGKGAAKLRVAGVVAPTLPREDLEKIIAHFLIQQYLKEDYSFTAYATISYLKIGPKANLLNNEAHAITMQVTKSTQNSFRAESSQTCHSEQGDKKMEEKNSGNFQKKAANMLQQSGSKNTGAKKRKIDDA
Ferritin light chain (Equus caballus), sequence (P02791 2-175 limits assumed): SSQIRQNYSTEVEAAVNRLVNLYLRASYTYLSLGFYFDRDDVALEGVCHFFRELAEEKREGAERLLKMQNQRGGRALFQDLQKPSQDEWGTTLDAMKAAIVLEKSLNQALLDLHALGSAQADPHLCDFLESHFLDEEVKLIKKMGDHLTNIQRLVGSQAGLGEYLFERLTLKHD
RecQ-like DNA helicase BLM (Homo sapiens), sequence (P54132 whole entry, looked up): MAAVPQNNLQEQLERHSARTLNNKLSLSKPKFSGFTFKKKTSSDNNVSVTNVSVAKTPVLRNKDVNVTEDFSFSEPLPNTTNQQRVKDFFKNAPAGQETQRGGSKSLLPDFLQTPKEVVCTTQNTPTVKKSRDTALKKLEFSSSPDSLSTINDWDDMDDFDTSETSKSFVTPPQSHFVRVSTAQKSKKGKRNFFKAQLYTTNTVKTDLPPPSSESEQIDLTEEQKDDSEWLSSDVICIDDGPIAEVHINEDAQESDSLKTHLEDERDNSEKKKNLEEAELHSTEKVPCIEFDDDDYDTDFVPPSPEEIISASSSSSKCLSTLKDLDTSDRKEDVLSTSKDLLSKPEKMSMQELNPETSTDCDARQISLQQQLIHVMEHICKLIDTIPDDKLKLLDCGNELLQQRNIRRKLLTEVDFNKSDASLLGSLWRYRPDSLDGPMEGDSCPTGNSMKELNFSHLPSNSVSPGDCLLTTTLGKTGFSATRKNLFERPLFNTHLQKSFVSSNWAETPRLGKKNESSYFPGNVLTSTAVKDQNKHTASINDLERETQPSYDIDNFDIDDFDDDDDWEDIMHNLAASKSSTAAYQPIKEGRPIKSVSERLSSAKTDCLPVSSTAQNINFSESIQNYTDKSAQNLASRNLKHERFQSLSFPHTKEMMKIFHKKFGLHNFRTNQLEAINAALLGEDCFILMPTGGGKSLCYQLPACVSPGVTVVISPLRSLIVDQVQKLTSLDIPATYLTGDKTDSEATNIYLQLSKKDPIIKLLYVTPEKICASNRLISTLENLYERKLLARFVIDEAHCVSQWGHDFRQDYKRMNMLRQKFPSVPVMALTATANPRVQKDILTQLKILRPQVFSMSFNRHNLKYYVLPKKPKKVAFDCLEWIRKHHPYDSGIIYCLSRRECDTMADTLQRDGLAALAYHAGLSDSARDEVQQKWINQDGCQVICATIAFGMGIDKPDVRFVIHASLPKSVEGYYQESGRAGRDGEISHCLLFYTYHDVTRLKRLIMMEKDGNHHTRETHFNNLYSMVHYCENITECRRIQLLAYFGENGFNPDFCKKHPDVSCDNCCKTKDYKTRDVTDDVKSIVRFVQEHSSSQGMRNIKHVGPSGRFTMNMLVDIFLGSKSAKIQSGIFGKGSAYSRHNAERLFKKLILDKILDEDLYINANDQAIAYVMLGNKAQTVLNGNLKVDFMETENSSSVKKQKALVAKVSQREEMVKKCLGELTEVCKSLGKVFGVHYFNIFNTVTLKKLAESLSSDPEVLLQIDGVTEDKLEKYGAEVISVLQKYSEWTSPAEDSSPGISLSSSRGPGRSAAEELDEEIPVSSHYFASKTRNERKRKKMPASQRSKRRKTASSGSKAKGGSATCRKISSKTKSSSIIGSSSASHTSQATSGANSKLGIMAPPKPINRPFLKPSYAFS

In the case of `Cc1ccc(C(=O)O[C@H](C(=O)O)[C@@H](OC(=O)c2ccc(C)cc2)C(=O)O)cc1` (tested in a mixture with another compound), the result in test [1] and in test [12] was inactive. Also, the activity change, negative = inhibition in [2] was -0.359% (inactive). Moreover, the max response in [2] (setting [18]) is 35.2%; in test [2] (setting [19]), 38.6%. In addition, the Potency entry in test [3], in test [4], in test [5], in test [6], in [7] and in test [8] was “inactive” each time. For the same compound, the Potency result in test [9], in test [10], in test [11], in [13] and in [14] was “inactive” in each case.

As for `NC(CCCP(=O)(O)O)C(=O)O` (stereo unspecified), in test [1], the outcome was inactive. Besides, the activity change, negative = inhibition in [2] was 0.0706% (inactive). In addition, the max response in [2] (setting [18]) is -11.8%; in [2] (setting [19]), -9.55%. In addition, the Potency result in [15], in [3], in test [4], in [5], in test [6] and in [7] was “inactive” in each case. For the same compound, the Potency entry in test [8], in [9], in [10], in test [11], in test [13] and in test [14] was “inactive” throughout.

For the compound `OCC1O[C@H](O)C(Cl)C(O)C1O` (stereo partly specified), the compound was called inactive in test [1] and in test [12]. Moreover, the activity change, negative = inhibition in test [2] was 0.529% (inactive). In addition, the max response in test [2] (setting [18]) was -14.2%; in [2] (setting [19]) it was -14.7%. For the same compound, the Potency entry in [15], in [3], in test [4], in test [6], in [7] and in test [8] was “inactive” each time. For the same compound, the Potency result in [9], in [10], in [11], in [13] and in test [14] was “inactive” in each case.

In the case of `COc1cccc(C(=O)NCCN2CCN(c3ccc(Cl)cc3)CC2)c1`, the compound was classed as inactive in test [16] and in [1]. In addition, the activity change, negative = inhibition in test [2] is -1.54% (inactive). Moreover, the figures for the max response in [2] (setting [18]) and in test [2] (setting [19]) were -16.3% and -18.1%, respectively. For the same compound, the Potency result in test [15], in test [3], in test [6], in [9], in test [11] and in test [13] was “inactive” in each case. Moreover, the Potency entry in [14] and in [17] was “inactive” in each case. Moreover, in [10], the Potency is 14.1 µM (active).

As for `CC1(C)CCC=[N+]1[O-]`, the compound was classed as inactive in test [1] and in test [12]. Also, the Potency result in test [15], in test [3], in [4], in [5], in test [6] and in [7] was “inactive” in each case. Also, the Potency result in test [8], in test [9], in test [10], in test [11], in test [13] and in [14] was “inactive” in each case.

For `NCCCCC(=O)O`, the call in [16], in [1] and in test [12] was inactive. For the same compound, the activity change, negative = inhibition in test [2] is 7.28% (inactive) and -0.299% (inactive). The max response is -8.72% and -47.7% in test [2] (setting [18]); 11.7% and -48.3% in test [2] (setting [19]). Also, the Potency result in test [15], in test [3], in test [4], in test [5], in test [6] and in [7] was “inactive” each time. For the same compound, the Potency result in [8], in test [9], in test [10], in test [11], in [13] and in test [14] was “inactive” throughout.

For the compound `CC1CN(S(=O)(=O)c2cccc3cnccc23)CCN1` (stereo unspecified), the call in [1] and in test [12] was inactive. The activity change, negative = inhibition in test [2] was 1.97% (inactive). Further, the figures for the max response in [2] (setting [18]) and in test [2] (setting [19]) were 5.7% and 7.5%, respectively. In addition, the Potency result in test [15], in test [3], in test [4], in test [7], in test [8] and in test [9] was “inactive” each time. The Potency entry in [11], in [13], in test [14] and in test [17] was “inactive” each time. Also, the Potency in test [6] is 11.2 µM (active); in test [10] it was 7.94 µM (active).

Values taken from PubChem BioAssay (NCATS).
